Measurements as given in PubChem BioAssay (NCATS).
Values joined by “and” are separate entries in the source; they are usually repeats but may differ in a detail not shown here. Equal values may be shown once. Results filed as inconclusive are left out. Active and inactive are the calls of the source. Unless noted, the call rests on the fitted dose curve; in most records, active means well fitted curve in either direction with a large enough effect (not every such curve was filed as active); inconclusive means small, poorly fitted or top-dose-only effect, or another doubt; inactive means flat fitted curve, though single readings scatter.

How the values were obtained:
[1] = AP1 Signaling Pathway (AID 357); settings: ME-180 AP-1-bla reporter, EGF-induced, beta-lactamase ratio, 5 h; series mostly up to 17.2 µM;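 further: ME-180 reporter cells stimulated with EGF at its EC50 level; on the % scale 0 is the no-effect control and ±100 the full control effect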
Procedure, shortened: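 Cells are seeded overnight, exposed to compound titrations and an EC50 level of EGF for 5 hours at 37 °C, then loaded with CCF4 dye for 2.5 hours. Beta-lactamase activity under the AP-1 element is read as a blue/green ratio.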

[2] = target: Cytochrome P450 1A2 (Homo sapiens) (UniProt P05177); experiment: p450-cyp1a2 (AID 410; calls by dose curve; further: potency means the concentration at half of the fitted maximal effect;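 on activity change, negative = inhibition: -100% = full effect of reference inhibitor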); settings: recombinant CYP1A2, luciferin-ME demethylation, luminescence; series mostly up to 25.6 µM
Sequence of Cytochrome P450 1A2 (Homo sapiens) (P05177 whole entry, looked up): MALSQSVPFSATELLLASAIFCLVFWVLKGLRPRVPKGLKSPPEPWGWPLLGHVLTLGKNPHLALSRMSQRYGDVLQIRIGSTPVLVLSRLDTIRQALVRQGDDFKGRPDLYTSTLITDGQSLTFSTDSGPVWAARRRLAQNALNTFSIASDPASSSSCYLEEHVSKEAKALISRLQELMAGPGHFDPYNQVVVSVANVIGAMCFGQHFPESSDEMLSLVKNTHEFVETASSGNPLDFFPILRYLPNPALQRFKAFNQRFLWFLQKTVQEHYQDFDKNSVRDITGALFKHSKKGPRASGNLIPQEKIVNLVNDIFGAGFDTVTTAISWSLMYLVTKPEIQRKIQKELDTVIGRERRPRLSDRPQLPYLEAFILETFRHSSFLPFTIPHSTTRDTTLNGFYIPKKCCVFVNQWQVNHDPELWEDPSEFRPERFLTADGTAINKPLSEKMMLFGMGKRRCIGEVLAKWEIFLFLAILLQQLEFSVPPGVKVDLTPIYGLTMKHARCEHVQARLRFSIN
Procedure, shortened: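 Luminescent demethylation readout: Luciferin-ME (100uM, equal to Km) turned over by 20nM CYP1A2 for 60 min at room temperature after NADPH regeneration addition, following 10 min compound preincubation. Normalization used 57 uM furafylline as full inhibition.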

[3] = NFAT Signaling Pathway (AID 444); settings: Jurkat NFAT-bla M1, carbachol, beta-lactamase ratio, 5 h;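 further: carbachol stimulus at about its EC50 of 1 µM final; on the % scale 0 is the no-effect control and ±100 the full control effect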
Procedure, shortened: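 Read-out: CCF4 FRET ratio (460 nm/530 nm) after 1 h RT dye loading, used for %activity and AC50 from titration series. Cells: Jurkat NFAT-β-lactamase/M1 line, treated with compound plus 1 uM carbachol for 5 h, 37 °C.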

[4] = Stat Signaling Pathway (AID 446); settings: ME-180 (cervical carcinoma) SIE beta-lactamase reporter, IL-6 stimulated, 5 h; series mostly up to 17.2 µM;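 further: ME-180 cervical cancer cells given 40 pM IL-6 alongside compound; SIE-controlled beta-lactamase reporter measured as 460/530 nm FRET emission ratio; on the % scale 0 is the no-effect control and ±100 the full control effect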
Procedure, shortened: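 Compound effects on IL-6-induced STAT reporter activity were measured in ME-180 cells. After overnight culture, cells were co-treated with 40 pM IL-6 for 5 hrs before beta-lactamase substrate loading at room temperature.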

[5] = target: Glucocorticoid receptor (Homo sapiens) (UniProt P04150); experiment: GR-GFP Redistribution (AID 450;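 active means compounds whose dose series gives a full or clear partial fitted curve of increased nuclear translocation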; further: potency means the concentration at half of the fitted maximal effect); settings: U2OS GR-GFP nuclear translocation, laser cytometry, 2 h
Sequence of Glucocorticoid receptor (Homo sapiens) (P04150 whole entry, looked up, the tested form may be a part): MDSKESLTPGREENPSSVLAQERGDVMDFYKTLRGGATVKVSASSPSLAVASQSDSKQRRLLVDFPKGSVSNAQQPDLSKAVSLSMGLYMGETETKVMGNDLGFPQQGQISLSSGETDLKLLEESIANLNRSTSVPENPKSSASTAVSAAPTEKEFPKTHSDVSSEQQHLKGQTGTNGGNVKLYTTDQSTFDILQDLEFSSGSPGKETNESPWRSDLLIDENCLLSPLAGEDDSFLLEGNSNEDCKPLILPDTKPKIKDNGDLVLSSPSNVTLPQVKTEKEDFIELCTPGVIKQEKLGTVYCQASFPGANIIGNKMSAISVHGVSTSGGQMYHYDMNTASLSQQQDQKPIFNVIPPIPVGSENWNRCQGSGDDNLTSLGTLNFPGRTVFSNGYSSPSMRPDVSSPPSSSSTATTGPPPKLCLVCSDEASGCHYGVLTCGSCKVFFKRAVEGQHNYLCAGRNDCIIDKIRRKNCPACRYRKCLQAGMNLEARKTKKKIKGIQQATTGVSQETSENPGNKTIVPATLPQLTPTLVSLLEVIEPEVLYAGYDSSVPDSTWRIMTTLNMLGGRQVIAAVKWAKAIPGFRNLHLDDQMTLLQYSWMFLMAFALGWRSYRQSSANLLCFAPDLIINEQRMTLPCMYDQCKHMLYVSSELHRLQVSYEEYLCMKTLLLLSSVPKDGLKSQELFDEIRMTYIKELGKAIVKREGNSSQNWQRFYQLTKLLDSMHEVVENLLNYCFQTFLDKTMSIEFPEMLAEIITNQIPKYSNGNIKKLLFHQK

[6] = target: Glucocorticoid receptor (Homo sapiens) (UniProt P04150); experiment: GR-EFC Redistribution (AID 451; calls by dose curve; further: potency means the concentration at half of the fitted maximal effect); settings: CHO-K1 GR-EFC translocation, beta-gal luminescence, 2 h
Procedure, shortened: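 Translocation of GR-ED fusion to nuclear EA restores b-gal, read by luminescence after 1 h room-temperature detection. Engineered CHO-K1 biosensor cells, 1,000/well, exposed 2 h at 37 C to titrations up to 46 uM final.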

[7] = target: Mitogen-activated protein kinase 10 (Mus musculus) (UniProt Q61831); experiment: JNK3 AlphaScreen Assay (AID 530); settings: JNK3 lysate, c-Jun phosphorylation; series mostly up to 57.1 µM;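 further: kinase came from lysate of stimulated human HepG2 cells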; further: potency means the concentration at half of the fitted maximal effect;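 on activity change, negative = inhibition: signal reports phosphorylation of biotinylated GST-cJun 1-79 at Ser73 with 10 µM ATP; on the % scale 0 is the no-effect control and ±100 the full control effect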
Procedure, shortened: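 qHTS titrations with 15 min compound pre-incubation before adding ATP (10 uM final). Read-out: AlphaScreen of Ser73-phosphorylated biotin-GST-cJun using HepG2 lysate JNK3 activated by IL-1β and TNFα.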

[8] = target: 3',5'-cyclic-AMP phosphodiesterase 4B (Homo sapiens) (UniProt Q07343); experiment: qHTS Assay for Inhibitors of PDE-IV (AID 607; active means well fitted activation curve with a large enough effect in the main read-out, with a control signal flat, not every such curve was filed as active; further: % of control where 0% means no effect); settings: HEK293 ACTOne CNG channel cells, membrane potential fluorescence; series mostly up to 22.9 µM
Sequence of 3',5'-cyclic-AMP phosphodiesterase 4B (Homo sapiens) (Q07343 whole entry, looked up): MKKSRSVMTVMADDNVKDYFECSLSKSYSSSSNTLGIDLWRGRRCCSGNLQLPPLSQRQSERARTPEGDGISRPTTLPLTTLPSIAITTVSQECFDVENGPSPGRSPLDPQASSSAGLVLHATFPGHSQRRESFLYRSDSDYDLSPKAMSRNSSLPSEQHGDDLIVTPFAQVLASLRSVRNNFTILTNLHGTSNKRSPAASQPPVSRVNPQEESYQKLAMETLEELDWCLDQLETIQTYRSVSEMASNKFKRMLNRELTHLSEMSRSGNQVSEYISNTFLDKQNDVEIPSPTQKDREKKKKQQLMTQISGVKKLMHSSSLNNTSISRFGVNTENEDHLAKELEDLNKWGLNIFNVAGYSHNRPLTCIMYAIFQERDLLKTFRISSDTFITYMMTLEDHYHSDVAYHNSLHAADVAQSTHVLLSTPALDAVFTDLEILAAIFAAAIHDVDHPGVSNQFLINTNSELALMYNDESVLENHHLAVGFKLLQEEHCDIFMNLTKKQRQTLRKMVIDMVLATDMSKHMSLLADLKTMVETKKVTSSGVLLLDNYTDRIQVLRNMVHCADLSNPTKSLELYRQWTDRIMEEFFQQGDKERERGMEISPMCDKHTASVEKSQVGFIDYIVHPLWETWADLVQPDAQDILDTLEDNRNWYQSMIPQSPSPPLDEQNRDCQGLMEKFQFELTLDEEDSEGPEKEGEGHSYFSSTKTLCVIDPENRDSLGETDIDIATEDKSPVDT
Procedure, shortened: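 ACTOne HEK293 cells carry a modified cAMP-gated CNG channel and express endogenous PDE4; plated 1000 cells/well, compounds up to 22.9 uM final. Membrane-potential dye fluorescence (ex 535/em 590) was read; parental cells received 10 uM forskolin + 100 uM RO 20-1724.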

[9] = Cell Viability - BJ (AID 421; calls by dose curve;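 further: potency means the concentration at half of the fitted maximal effect; cells exposed to compound for 40 hours at 37 °C before readout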); settings: BJ fibroblast viability, qHTS
Procedure, shortened: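 Luminescent ATP signal (CellTiter-Glo, 20 min at room temperature) served as the read-out of viable BJ cells after 40 hours of compound treatment. Responses were scaled between DMSO and 100 uM tamoxifen, and AC50 values were obtained by Hill modeling.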

[10] = Cell Viability - Hek293 (AID 427;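 active means compounds whose dose-response curve shows a full or clear partial loss of cell viability, called from curve shape rather than a numeric limit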;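 further: potency means the concentration at half of the fitted maximal effect; cells exposed to compound for 40 hours at 37 °C before reading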); settings: qHTS
Procedure, shortened: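 Luminescent ATP read-out (CellTiter-Glo, 20 min RT) after 40 hr compound exposure at 37 °C in complete medium. Signal normalized to DMSO (basal) and 100 uM tamoxifen (100% inhibition); concentration-response fitted with the standard Hill equation to give AC50.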

[11] = Cell Viability - HepG2 (AID 433; calls by dose curve;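 further: potency means the concentration at half of the fitted maximal effect; potency for ATP loss meaning cytotoxicity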); settings: qHTS
Procedure, shortened: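 Cytotoxicity is scored as loss of intracellular ATP in HepG2 cells exposed to compounds for 40 h. Concentration-response curves, normalized to DMSO and 100 uM tamoxifen, give AC50 values.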

[12] = Cell Viability - MRC5 (AID 434; calls by dose curve;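 further: potency means the concentration at half of the fitted maximal effect; cells exposed to compound for 40 hours at 37 °C; potency reflects cytotoxicity seen as loss of intracellular ATP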); settings: MRC5 lung fibroblast viability, qHTS
Procedure, shortened: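 AC50 values come from Hill-equation fits of intracellular ATP loss, measured by CellTiter-Glo luminescence. Normal lung fibroblasts (MRC5) had 40 hr compound treatment at 37 C, normalized between DMSO and 100 uM tamoxifen.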

[13] = Cell Viability - SK-N-SH (AID 435; calls by dose curve; further: potency means the concentration at half of the fitted maximal effect); settings: SK-N-SH neuroblastoma cell viability qHTS
Procedure, shortened: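 Cells seeded at 1500 per well and incubated 5 hr at 37 °C. Compound added, then 40 hr at 37 °C. CellTiter-Glo added, 20 min at room temperature, luminescence read.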

[14] = Cell Viability - N2a (AID 540; active means well fitted curve in the direction sought with a large enough effect; an effect the other way counts as inactive or inconclusive;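 further: plate controls were DMSO alone for no effect and tamoxifen control for full effect; nearly all actives have a fitted effect of over 45% in size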); settings: N2a mouse neuroblastoma cell viability; activity change, negative = cytotoxicity: at 92.2 µM (top of the series)
Procedure, shortened: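 CellTiter-Glo ATP luminescence, read 20 min after reagent at room temperature, reported viability following 40 h compound treatment at 37 °C. N2a mouse neuroblastoma cells seeded 1500/well; Hill equation gave AC50.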

[15] = Cell Viability - NIH 3T3 (AID 541; active means well fitted curve in the direction sought with a large enough effect; an effect the other way counts as inactive or inconclusive;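 further: plate controls were DMSO alone for no effect and tamoxifen positive control for full effect; nearly all actives have a fitted effect of over 25% in size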); settings: NIH 3T3 cell viability, qHTS; series mostly up to 92.2 µM
Procedure, shortened: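 Intracellular ATP (CellTiter-Glo luminescence, 20 min at room temperature) measured after 40 hr compound exposure at 37 °C of 1000 NIH 3T3 mouse fibroblasts/well in complete medium; AC50 derived by Hill-equation modelling of qHTS concentration-response curves.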

[16] = Cell Viability - HUV-EC-C (AID 542; active means well fitted curve in the direction sought with a large enough effect; an effect the other way counts as inactive or inconclusive; further: on the % scale 0 is the no-effect control and ±100 the full control effect; nearly all actives have a fitted effect of over 35% in size); settings: HUV-EC-C endothelial cell viability, qHTS; series mostly up to 92.2 µM
Procedure, shortened: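 CellTiter-Glo luminescence measured ATP loss in HUV-EC-C cells (1000/well) after 40 hr compound exposure at 37 °C, in complete culture medium. Concentration-response data were Hill-fitted to give AC50.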

[17] = Cell Viability - H-4-II-E (AID 543; active means well fitted curve in the direction sought with a large enough effect; an effect the other way counts as inactive or inconclusive; further: on the % scale 0 is the no-effect control and ±100 the full control effect; nearly all actives have a fitted effect of over 35% in size); settings: H-4-II-E rat hepatoma viability; series mostly up to 92.2 µM
Procedure, shortened: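 CellTiter-Glo luminescence (intracellular ATP) measured after 40 h compound exposure at 37 °C in H-4-II-E rat hepatoma cells seeded at 1500/well. Values are AC50s fitted with the standard Hill equation.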

[18] = Cell Viability - SH-SY5Y (AID 544; active means well fitted curve in the direction sought with a large enough effect; an effect the other way counts as inactive or inconclusive;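 further: 0% = DMSO alone and -100% = 100 µM tamoxifen; nearly all actives have a fitted effect of over 55% in size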); settings: SH-SY5Y neuroblastoma cell viability; series mostly up to 92.2 µM
Procedure, shortened: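 Cytotoxicity measured via ATP-dependent luciferase luminescence (CellTiter-Glo) following 40 h, 37 °C exposure of 1500 SH-SY5Y cells per well. Concentration-response data were fitted with the standard Hill equation to give AC50.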

[19] = Cell Viability - Renal Proximal Tubule (AID 545; active means well fitted curve in the direction sought with a large enough effect; an effect the other way counts as inactive or inconclusive;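 further: 0% = DMSO only and -100% = 100 µM tamoxifen; nearly all actives have a fitted effect of over 40% in size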); settings: renal proximal tubule cells viability, primary cells of rat origin; series mostly up to 91.7 µM
Procedure, shortened: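 Cytotoxicity is scored as a concentration-dependent drop in cellular ATP in primary rat renal proximal tubule cells exposed for 40 hr. AC50 derives from Hill modelling.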

[20] = Cell Viability - Mesenchymal (AID 546; active means well fitted curve in the direction sought with a large enough effect; an effect the other way counts as inactive or inconclusive;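 further: cells exposed to compound for 40 hours before reading; 0% = DMSO only and -100% = 100 µM tamoxifen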); settings: mesenchymal cells viability, qHTS; series mostly up to 91.7 µM
Procedure, shortened: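 CellTiter-Glo luminescence (intracellular ATP, 20 min room temperature) after 40 hr compound exposure at 37 °C of 1000 glomerulus-derived human kidney mesenchymal cells/well; AC50 values obtained by fitting qHTS concentration-response data to the Hill equation.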

O=c1c(O)c(-c2cc(O)c(O)c(O)c2)oc2cc(O)cc(O)c12
active: Potency [2] 5.01 µM and 2 µM and 7.94 µM | Potency [7] 12.6 µM
inactive: outcome [1] | activity change, negative = inhibition ([3]; at 17.2 µM (top of the series)) -3.39% | activity change, negative = inhibition ([3]; at 38 µM (top of the series)) 11.8% | outcome [4] | Potency [5] > 46 µM and > 20.6 µM | Potency [6] > 46 µM and > 20.6 µM | outcome [8]

O=C(O)c1cccnc1Nc1cccc(C(F)(F)F)c1
active: Potency [2] 10 µM and 5.01 µM
inactive: outcome [1] | activity change, negative = inhibition ([3]; at 17.2 µM (top of the series)) -16.9% and -24.7% | activity change, negative = inhibition ([3]; at 38 µM (top of the series)) 5.69% | outcome [4] | Potency [5] > 46 µM and > 20.6 µM | Potency [6] > 46 µM and > 20.6 µM | Potency [7] | outcome [8]

Cc1ccc(C)c(OCCCC(C)(C)C(=O)O)c1
inactive: outcome [1] | Potency [9] > 92 µM | Potency [10] > 92 µM | Potency [11] > 92 µM | Potency [12] > 92 µM | Potency [13] > 92 µM | activity change, negative = inhibition ([3]; at 17.2 µM (top of the series)) 0.602% and 17.8% | outcome [4] | Potency [7] | Potency [14] | Potency [15] | Potency [16] | Potency [17] | Potency [18] | Potency [19] | Potency [20] | outcome [8]
active: Potency [2] 12.6 µM

O=C(O)c1cc(=O)c2c(OCC(O)COc3cccc4oc(C(=O)O)cc(=O)c34)cccc2o1
inactive: outcome [1] | Potency [2] | activity change, negative = inhibition ([3]; at 17.2 µM (top of the series)) -1.1% and -27.1% | outcome [4] | Potency [7] | outcome [8]

CC1(C)NC(=O)N(c2ccc([N+](=O)[O-])c(C(F)(F)F)c2)C1=O
inactive: outcome [1] | activity change, negative = inhibition ([3]; at 17.2 µM (top of the series)) -3.85% | activity change, negative = inhibition ([3]; at 38 µM (top of the series)) 1.13% | outcome [4] | Potency [7] | outcome [8]
active: Potency [2] 12.6 µM and 3.16 µM and 2.51 µM

O=c1cc(N2CCOCC2)oc2c(-c3ccccc3)cccc12
inactive: outcome [1] | activity change, negative = inhibition ([3]; at 38 µM (top of the series)) -14.3% | outcome [4] | Potency [5] > 46 µM | Potency [6] > 46 µM | Potency [7] | outcome [8]
active: Potency [2] 1.58 µM and 200 nM

CC1(C)C(=O)N(CCN2CCC(C(=O)c3ccc(F)cc3)CC2)c2ccccc21
inactive: outcome [1] | Potency [2] | activity change, negative = inhibition ([3]; at 38 µM (top of the series)) -22.8% | outcome [4] | Potency [5] > 46 µM | Potency [6] > 46 µM | outcome [8]

CN1C(C(=O)Nc2ccccn2)=C(O)c2sccc2S1(=O)=O
inactive: outcome [1] | Potency [2] | activity change, negative = inhibition ([3]; at 17.2 µM (top of the series)) 9.83% | outcome [4] | Potency [5] > 20.6 µM | Potency [6] > 20.6 µM | Potency [7] | outcome [8]

Cc1cccc(C#Cc2ccccc2)n1
inactive: outcome [1] | activity change, negative = inhibition ([3]; at 38 µM (top of the series)) -6.27% | outcome [4] | Potency [5] > 46 µM | Potency [6] > 46 µM | Potency [7] | outcome [8]
active: Potency [2] 631 nM and 158 nM

Cc1c(OCC(F)(F)F)ccnc1CS(=O)c1nc2ccccc2[nH]1 (stereo unspecified)
active: Potency [2] 31.6 µM and 15.8 µM
inactive: outcome [1] | activity change, negative = inhibition ([3]; at 17.2 µM (top of the series)) -20.4% and -11.1% | activity change, negative = inhibition ([3]; at 38 µM (top of the series)) 0.241% | outcome [4] | Potency [5] > 46 µM and > 20.6 µM | Potency [6] > 46 µM and > 20.6 µM | Potency [7] | outcome [8]

Cc1cc(C2CCCCC2)n(O)c(=O)c1
active: Potency [2] 15.8 µM
inactive: outcome [1] | outcome [4] | Potency [5] > 20.6 µM | Potency [6] > 20.6 µM | Potency [7] | outcome [8]

CCCc1cc(=O)[nH]c(=S)[nH]1
inactive: outcome [1] | Potency [2] | Potency [9] > 92 µM | Potency [10] > 92 µM | Potency [11] > 92 µM | Potency [12] > 92 µM | Potency [13] > 92 µM | activity change, negative = inhibition ([3]; at 17.2 µM (top of the series)) -2.4% and 6.45% | outcome [4] | Potency [7] | Potency [14] | Potency [15] | Potency [16] | Potency [17] | Potency [19] | Potency [20] | outcome [8]

CCC1=C(C)CN(C(=O)NCCc2ccc(S(=O)(=O)NC(=O)NC3CCC(C)CC3)cc2)C1=O (stereo unspecified)
inactive: outcome [1] | Potency [2] | activity change, negative = inhibition ([3]; at 17.2 µM (top of the series)) 4.19% | outcome [4] | Potency [5] > 20.6 µM | Potency [6] > 20.6 µM | Potency [7] | outcome [8]
